A selection: hits, their analogues and other compounds. The true share with any hit is near 3.1%.
EPAC1 ag val – validation of human EPAC1 agonists; O95398; EPAC1 Rap1b BODIPY-GDP exchange, fluorescence; Potency, µM, without a hit: max response, positive = active, hits mostly activators; 16,000 tested, 1% active; AID 1645883; also: nearly all actives have a fitted effect of over 70% in size
EPAC2 antag – human EPAC2 antagonism, validation; Q8WZA2; EPAC2 Rap1B BODIPY-GDP exchange, fluorescence; Potency, µM (titrated, usually from 112 µM), inactives show at the highest dose activity, negative = inhibition, hits mostly inhibitors; 16,000 tested, 1.7% active; AID 1645886;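 also: 100% = activation by cAMP agonist control; nearly all actives have a fitted effect of over 40% in size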
Target sequence (Q8WZA2 whole entry, looked up): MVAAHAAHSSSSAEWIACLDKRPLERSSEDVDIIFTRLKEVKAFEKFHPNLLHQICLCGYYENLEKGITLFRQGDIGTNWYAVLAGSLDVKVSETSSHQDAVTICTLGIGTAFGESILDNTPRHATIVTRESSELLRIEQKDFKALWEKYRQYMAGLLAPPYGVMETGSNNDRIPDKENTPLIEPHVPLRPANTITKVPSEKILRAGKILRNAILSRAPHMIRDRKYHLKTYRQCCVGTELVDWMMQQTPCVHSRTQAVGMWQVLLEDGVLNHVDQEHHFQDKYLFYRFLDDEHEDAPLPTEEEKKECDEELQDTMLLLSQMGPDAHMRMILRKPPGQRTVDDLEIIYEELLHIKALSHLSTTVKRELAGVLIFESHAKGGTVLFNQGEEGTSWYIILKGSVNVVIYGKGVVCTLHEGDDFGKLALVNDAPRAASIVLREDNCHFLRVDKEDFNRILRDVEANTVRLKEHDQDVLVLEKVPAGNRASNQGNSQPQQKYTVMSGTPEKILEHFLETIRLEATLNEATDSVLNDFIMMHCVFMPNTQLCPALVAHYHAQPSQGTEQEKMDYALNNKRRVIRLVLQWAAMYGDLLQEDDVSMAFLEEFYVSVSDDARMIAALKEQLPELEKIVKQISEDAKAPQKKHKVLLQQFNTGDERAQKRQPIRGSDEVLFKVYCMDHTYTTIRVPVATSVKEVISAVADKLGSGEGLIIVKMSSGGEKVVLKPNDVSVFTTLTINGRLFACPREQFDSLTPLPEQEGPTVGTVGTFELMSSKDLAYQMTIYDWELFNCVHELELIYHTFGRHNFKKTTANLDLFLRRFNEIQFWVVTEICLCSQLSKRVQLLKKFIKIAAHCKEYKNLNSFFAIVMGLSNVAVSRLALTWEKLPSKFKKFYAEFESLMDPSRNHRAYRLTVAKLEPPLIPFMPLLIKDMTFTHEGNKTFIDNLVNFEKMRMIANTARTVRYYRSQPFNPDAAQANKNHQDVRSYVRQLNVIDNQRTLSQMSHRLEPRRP
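Normalized against a 6.5 mM cAMP agonist control, compounds were tested on 100 nM EPAC2 exchanging Rap1B-bound BODIPY-GDP (250 nM) for 50 uM GDP. Fluorescence drop (ex 480, em 540 nm) was tracked at room temperature over 30 min at 5-min intervals.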
Starred values were filed as active, the others as inactive; ? = inconclusive; ! = repeats disagree; [ ] = remark or other dose. Calls follow the shape of the dose curve; as a rule, active = well fitted curve in the direction sought with a large enough effect; inconclusive = small, poorly fitted or top-dose-only effect, or another doubt; inactive = no such curve, though single readings can be large; an effect the other way counts as inactive or inconclusive. Unless noted, % is scaled to controls: 0 for no effect and ±100 for the full control effect; potency is read from the fitted curve at half-maximal effect.

SMILES	EPAC1 ag val	EPAC2 antag
[2H]C([2H])([2H])[C@H](N)Cc1ccccc1	?	33.0%
CC(=O)O[C@H]1C[C@H](O[C@H]2[C@@H](O)C[C@H](O[C@H]3[C@@H](O)C[C@H](O[C@H]4CC[C@@]5(C)[C@H](CC[C@@H]6[C@@H]5C[C@@H](O)[C@]5(C)[C@@H](C7=CC(=O)OC7)CC[C@]65O)C4)O[C@@H]3C)O[C@@H]2C)O[C@H](C)[C@H]1O[C@@H]1O[C@H](CO)[C@@H](O)[C@H](O)[C@H]1O	-35.2%	13.7%
N[C@@H](CCl)C(=O)O	-7.7%	9.1%
CCCn1c(C)c(C(=O)c2cccc3ccccc23)c2ccccc21	2.1%	20µM*
O=C1c2ccccc2C(=O)C1C(=O)C(c1ccccc1)c1ccccc1	20.8%	79.4µM*
COP(=S)(OC)Oc1ccc(SC)c(C)c1	10.1%	?
C[C@@H]1[C@@H]2Cc3ccc(O)cc3[C@@]1(C)CCN2CCc1ccccc1	14.0%	12.0%[239 µM]
CCC(=O)C(CC(C)N(C)C)(c1ccccc1)c1ccccc1 (stereo not given)	?	12.0%[239 µM]
C[C@H]1[C@@H]2Cc3ccc(O)cc3[C@@]1(C)CCN2C	14.4%	17.8%[453 µM]
C[C@]12CC[C@H]3[C@@H](CCC4=CC(=O)CC[C@@]43C)[C@@H]1CC[C@@H]2OC(=O)CCc1ccccc1	21.1%	-10.4%[239 µM]
COc1ccc2c3c([nH]c2c1)C(C)=NCC3	?	-7.6%
O=C1CN=C(c2ccccc2)c2cc(Cl)ccc2N1CC1CC1	-15.6%	22.4µM*
